# Reference: PubChem BioAssay AID934 (National Center for Advancing Translational Sciences (NCATS), 2007)
# Records with an inconclusive call do not appear. Active and inactive are the calls of the source. Calls follow the shape of the dose curve; as a rule, active = well fitted activation curve with a large enough effect; inconclusive = small, poorly fitted or top-dose-only effect; inactive = flat fitted curve, though single readings scatter.
# Test: Parental Cell Counter Screen for Stat Signaling Pathway Assay
# Details: ME-180 (cervical carcinoma) parental cells, blue fluorescence artefact counter-screen; series mostly up to 38.3 µM; activity (fluorescence increase): at the top concentration
# Summary of the method: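 Parental ME-180 cells (no SIE-bla reporter) plated overnight at 37 C, then given compound plus IL-6 at 40 pM final for 5 hr at 37 C. LiveBLAzer beta-lactamase substrate added for 2.5 hr at room temperature; fluorescence read at 460 and 530 nm emission with 405 nm excitation.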
SMILES,Potency,activity (fluorescence increase)
CCNC(=O)c1cc2c(=O)n3cccc(C)c3nc2n(CCc2ccccc2)c1=N,12.6 µM (active),–
COc1ccc(C(=O)CCN(C)C)c2ccccc12,–,15.7% (inactive)
CCOC(=O)CSc1nnc2n(Cc3ccccc3)c(=O)c3c4c(sc3n12)CCC4,–,16.7% (inactive)
Clc1ccc(-c2nnc3sc(Cc4cccs4)nn23)cc1,–,4.63% (inactive)
OC[C@@H]1O[C@@H](n2cnc3c(SCc4ccccc4)ncnc32)[C@@H](O)[C@H]1O,–,0.926% (inactive)
CC(=O)Oc1ccc(C(c2ccc(OC(C)=O)cc2)c2ccccn2)cc1,–,10.2% (inactive)
CCC(=O)Oc1oc(-c2ccccc2)nc1C=Nc1ccccc1OC,–,17.6% (inactive)
CCCCSc1nc(N)c(C#N)c(-c2cccs2)c1C#N,–,38% (inactive)
COc1ccc2c(c1)c1c(C)c3cnccc3c(C)c1n2CCCN,31.6 µM (active),–
CC(C)N1CC=C2C(C#N)=C(N)C(C#N)(C#N)C(c3ccccc3)C2C1 (stereo not drawn),5.01 µM (active),–
Cc1ccccc1CNc1ncnc2c1ncn2[C@@H]1O[C@@H](CO)[C@H](O)[C@@H]1O,–,12.1% (inactive)
COc1ccc(-c2nn3c(COc4ccccc4)nnc3s2)cc1OC,–,10.2% (inactive)
CN(C)CCCN=c1c2ccccc2n(C)c2[nH]c(=O)n(C)c(=O)c12,–,8.49% (inactive)
CN(C)CCCn1c2c3ccccc3ccc2c2oc(=O)c3ccccc3c21,12.6 µM (active),–
CCOC(=O)N1CCC(=C2c3ccc(Cl)cc3CCc3cccnc32)CC1,–,22.2% (inactive)
NCCSc1nc2ccccc2s1,–,11.3% (inactive)
N/C(=N\O)c1cn([C@@H]2O[C@@H](CO)[C@H](O)[C@@H]2O)c2ncnc(NO)c12,–,18.9% (inactive)

SMILES,Potency,activity (fluorescence increase)
Cc1oc2cc(O)cc(C)c2c(=O)c1-c1cnn(-c2ccccc2)c1,–,10.2% (inactive)
Cc1cc(=O)oc2c(CN3CCCCC3)c(O)c(Cl)cc12,10 µM (active),–
O=C(O)CCc1c2ccc(=O)c(O)c-2oc2c(O)c(O)ccc12,–,-1.89% (inactive)
CC(C)C[C@H]1C(=O)N2CCC[C@H]2[C@]2(O)O[C@](NC(=O)[C@@H]3C=C4c5cccc6[nH]c(Br)c(c56)CC4N(C)C3)(C(C)C)C(=O)N12 (stereo partly drawn),–,11.1% (inactive)
NS(=O)(=O)c1ccc(N=Nc2cc3ccccc3c(C(=O)O)c2O)cc1,–,4.72% (inactive)
Nc1ncnc2c1ncn2[C@@H]1O[C@H](CO)[C@@H](O)[C@H]1O,–,1.85% (inactive)
COc1ccc2[nH]c3c(N4CCN(Cc5ccc6c(c5)OCO6)CC4)ncnc3c2c1,–,9.26% (inactive)
CCc1cc2c(=O)c(-c3nc4ccccc4[nH]3)coc2cc1OC(=O)N1CCOCC1,12.6 µM (active),–
OC[C@@H]1CCC[C@H](n2cnc3c(=S)nc[nH]c32)O1,–,5.56% (inactive)
C=CCNC(=O)C(C#N)c1nc2ccccc2nc1N1CCCCCC1 (stereo not drawn),15.8 µM (active),–
COc1cccc2c1C(=N)c1c(O)c3c(c(O)c1C2=O)C[C@](O)(C(C)=O)C[C@@H]3O[C@H]1C[C@H](N)[C@@H](O)[C@H](C)O1,–,16% (inactive)
C=CCn1c(SCC(=O)c2ccc(NS(=O)(=O)c3ccccc3)cc2)nnc1-c1cccs1,–,12% (inactive)
Nc1ncnc2c1ncn2[C@@H]1O[C@H](COP(=O)(O)O)[C@@H](O)[C@@H]1O,–,-3.74% (inactive)
Cn1c(NCc2ccccc2)nc2c1c(=O)n(Cc1ccc(Br)cc1)c(=O)n2C,–,13.9% (inactive)
COc1cc2nc(-c3ccccc3)nc(N3CCCC3)c2cc1OC,–,4.63% (inactive)
COc1cc(-c2nn3c(COc4ccccc4)nnc3s2)cc(OC)c1OC,–,8.33% (inactive)
